Hit rate of the full screen: of about 39,000 compounds, about 1,500 (3.8%) were called active. The sample holds actives, similar compounds and a random draw of the others, so the mix is not that of the screen.
system: HSkMC (human skeletal muscle cells); test: cytotoxicity call (relative viability < 0.9); details: 10 µM

| Structure (SMILES) | cytotoxicity call |
| --- | --- |
| C[C@@H]1CN([C@H](C)CO)C(=O)c2cccc(NC(=O)Nc3ccc(C(F)(F)F)cc3)c2O[C@H]1CN(C)C(=O)Nc1ccc(C(F)(F)F)cc1 | inactive |
| C[C@@H]1CCCCO[C@@H](CN(C)C(=O)CCC(F)(F)F)[C@@H](C)CN([C@@H](C)CO)C(=O)c2cc(NC(=O)Cc3ccccc3)ccc2O1 | inactive |
| CCOC(=O)C1=C(C)NC(C)=C(C(=O)OC)C1c1cccc([N+](=O)[O-])c1 (stereo unspecified) | inactive |
| NC(=O)c1ncn([C@@H]2O[C@H](CO)[C@@H](O)[C@H]2O)n1 | inactive |
| C[C@@H]1CCCCO[C@@H](CN(C)C(=O)Nc2ccc(C(F)(F)F)cc2)[C@@H](C)CN([C@H](C)CO)C(=O)c2cc(NC(=O)c3ccccc3)ccc2O1 | inactive |
| COc1ccc(NC(=O)Nc2ccc3c(c2)C(=O)N([C@H](C)CO)C[C@@H](C)[C@H](CN(C)Cc2ccc(C(F)(F)F)cc2)OCCCC[C@H](C)O3)cc1 | inactive |
| COc1nsnc1N1CCOCC1 | inactive |
| Cn1c(=O)c2c(ncn2CC(=O)O)n(C)c1=O | inactive |
| Cc1cc(C(=O)Nc2cccc3c2O[C@H](CN(C)Cc2ccc(Oc4ccccc4)cc2)[C@@H](C)CN([C@@H](C)CO)C3=O)n(C)n1 | inactive |
| C[C@@H]1CN([C@@H](C)CO)C(=O)Cc2cc(NC(=O)CCCCCC(=O)Nc3ccccc3N)ccc2O[C@@H]1CN(C)Cc1ccc(-c2ccccc2)cc1 | inactive |
| C[C@H](CO)N1C[C@H](C)[C@H](CN(C)S(C)(=O)=O)Oc2ccc(NC(=O)Nc3ccc(C(F)(F)F)cc3)cc2CC1=O | inactive |
| COC(=O)[C@@H](Cc1ccccc1)N[C@H](/C=C/C1CC1)[C@@H](O)CCn1cc(-c2ccc(C(=O)NO)cc2)nn1 | inactive |
| COc1cccc(-c2ccc3c(c2)O[C@H](CN(C)C(=O)C2CCOCC2)[C@H](C)CN([C@H](C)CO)S3(=O)=O)c1 | inactive |
| COc1ccc(CN(C)C[C@H]2Oc3c(NC(=O)Nc4ccc(C(F)(F)F)cc4)cccc3C(=O)N([C@H](C)CO)C[C@@H]2C)cc1 | active |
| C[C@H](CO)N1C[C@H](C)[C@@H](CN(C)Cc2ccc(Cl)c(Cl)c2)Oc2ccc(NC(=O)NC3CCCCC3)cc2CC1=O | inactive |
| C[C@@H]1CCCCO[C@@H](CN(C)C(=O)Nc2ccc(C(F)(F)F)cc2)[C@H](C)CN([C@@H](C)CO)C(=O)c2cc(NS(=O)(=O)c3ccc(F)cc3)ccc2O1 | inactive |
| COc1ccc(CN(C)C[C@H]2OCCCC[C@H](C)Oc3ccc(NC(=O)Nc4ccc(C(F)(F)F)cc4)cc3C(=O)N([C@H](C)CO)C[C@@H]2C)cc1 | active |
| Cc1noc(C)c1NC(=O)Nc1ccc2c(c1)C(=O)N([C@@H](C)CO)C[C@@H](C)[C@H](CN(C)C(=O)NC1CCCCC1)OCCCC[C@H](C)O2 | inactive |
| C[C@@H]1CN([C@H](C)CO)C(=O)c2cccc(NC(=O)c3ccc(-c4nccs4)cc3)c2O[C@H]1CN(C)Cc1ccc(Oc2ccccc2)cc1 | inactive |
| CC(C)(C)c1ccc(C(=O)CCCN2CCC(OC(c3ccccc3)c3ccccc3)CC2)cc1 | active |
| C[C@H]1CN([C@@H](C)CO)C(=O)c2cc(NC(=O)Nc3ccc4c(c3)OCO4)ccc2O[C@@H]1CN(C)C(=O)Nc1cccc2ccccc12 | inactive |
| O=C(C[C@@H]1CC[C@H]2[C@@H](COC[C@H](O)CN2Cc2ccccc2F)O1)N[C@H]1CCN(Cc2ccccc2)C1 | inactive |

| Structure (SMILES) | cytotoxicity call |
| --- | --- |
| COCCNCc1ccc(-c2cc3nccc(Oc4ccc(NC(=S)NC(=O)Cc5ccc(F)cc5)cc4F)c3s2)nc1 | active |
| C[C@@H]1CN([C@@H](C)CO)C(=O)c2cc(NS(=O)(=O)c3ccccc3)ccc2O[C@H]1CN(C)Cc1ccc(Oc2ccccc2)cc1 | inactive |
| CC1(C)C(=O)C=CC2(C)C1C=CC1(C)C2CCC2(C)C(c3ccoc3)OC(=O)C3OC312 (stereo unspecified) | active |
| C[C@@H]1CN([C@H](C)CO)C(=O)c2cc(NC(=O)Cc3cn(C)c4ccccc34)ccc2O[C@@H]1CN(C)Cc1ccc(Oc2ccccc2)cc1 | inactive |
| C[C@@H]1CN([C@@H](C)CO)C(=O)c2cc(NS(=O)(=O)c3cn(C)cn3)ccc2O[C@@H](C)CCCCO[C@@H]1CN(C)C(=O)Nc1cccc2ccccc12 | active |
| Cc1noc(C)c1S(=O)(=O)N(C)C[C@H]1OCCCC[C@H](C)Oc2ccc(NS(=O)(=O)c3cn(C)cn3)cc2C(=O)N([C@H](C)CO)C[C@@H]1C | inactive |
| C[C@@H]1CN([C@H](C)CO)C(=O)c2c(c3ccccc3n2C)-c2ccccc2CO[C@H]1CN(C)C(=O)Nc1cccc(Cl)c1Cl | inactive |
| CC(/C=C/C(=O)NO)=C\c1ccccc1OCc1cn(CCNC(=O)[C@@H](NS(=O)(=O)c2ccc(C)cc2)C(C)C)nn1 | inactive |
| Cn1c(N)c(C(=O)c2ccco2)c(=O)n(C)c1=O | inactive |
| CN1C[C@@H](O)COC[C@H]2O[C@H](CC(=O)N3CCN(c4ccccc4)CC3)CC[C@@H]21 | inactive |
| COCCNC(=O)C[C@H]1CC[C@@H]2[C@H](COC[C@H](O)CN2C(=O)Nc2ccc3c(c2)OCO3)O1 | inactive |
| C[C@@H]1CN([C@@H](C)CO)C(=O)c2cc(NC(=O)Nc3ccc(C(F)(F)F)cc3)ccc2O[C@H]1CN(C)S(=O)(=O)c1ccc(Cl)cc1 | inactive |
| C[C@@H]1CN([C@H](C)CO)C(=O)c2cc(NC(=O)Cn3cnnn3)ccc2O[C@H]1CN(C)Cc1ccc(-c2ccccc2)cc1 | inactive |
| COc1ccc(NC(=O)N(C)C[C@H]2Oc3ncc(C#CCN(C)C)cc3C(=O)N([C@@H](C)CO)C[C@@H]2C)cc1 | inactive |
| COc1ccc(S(=O)(=O)N2C[C@H](O)COC[C@H]3O[C@H](CC(=O)NCCCN4CCOCC4)CC[C@@H]32)cc1 | inactive |
| CSC1=NN(C)c2cnn(C)c(=O)c2S1 | inactive |
| C[C@H]1CN([C@@H](C)CO)C(=O)c2cc(NS(C)(=O)=O)ccc2O[C@H]1CN(C)Cc1ccc2c(c1)OCO2 | inactive |
| CCCCCCCCCCCCCCCC[N+](C)(C)CCN(Cc1ccc(OC)cc1)c1ncccn1 | active |
| c1ccc([C@@H]2Oc3ccccc3[C@@H]3Oc4ccccc4C[C@@H]23)cc1 | inactive |
| N#C[C@H]1N[C@@H](CO)[C@@H]1c1ccccc1 | inactive |
| C=CCC[C@H](Cc1ccc(F)cc1)C(=O)O[C@@H](CNC(=O)[C@@H](CC=C)CC(=O)N[C@H](CO)Cc1ccccc1)c1ccccc1 | active |
| Cc1noc(C)c1NC(=O)Nc1cccc2c1O[C@@H](CN(C)C(=O)NC(C)C)[C@H](C)CN([C@@H](C)CO)C2=O | inactive |

| Structure (SMILES) | cytotoxicity call |
| --- | --- |
| C[C@@H]1CN([C@H](C)CO)C(=O)c2cc(NS(=O)(=O)c3cccs3)ccc2O[C@@H](C)CCCCO[C@@H]1CN(C)S(C)(=O)=O | inactive |
| O=C(O)[C@H]1C[C@H]2C(=O)NCC(=O)N2[C@H]1c1ccc(O)cc1 | inactive |
| C[C@@H]1CN([C@@H](C)CO)C(=O)Cc2cc(NC(=O)Nc3ccc(F)cc3)ccc2O[C@@H]1CN(C)Cc1ccc(Oc2ccccc2)cc1 | inactive |
| CCC(=O)Nc1ccc2c(c1)OC[C@H](C)N(C(=O)CN1CCOCC1)C[C@@H](C)[C@@H](OC)CN(C)C2=O | inactive |
| COc1ccc2c3c([nH]c2c1)[C@@H](CO)N(CC1CCOCC1)C[C@]13CCN(CC1)C(=O)C1CCOCC1 | inactive |
| COc1ccc(C[C@H]2c3cc(OC)c(OC)cc3CC[N@+]2(C)CCC(=O)OCCCCCOC(=O)CC[N@+]2(C)CCc3cc(OC)c(OC)cc3[C@@H]2Cc2ccc(OC)c(OC)c2)cc1OC | inactive |
| COc1ccc(NC(=O)Nc2ccc3c(c2)C(=O)N([C@@H](C)CO)C[C@H](C)[C@H](CN(C)Cc2ccc(C(F)(F)F)cc2)OCCCC[C@H](C)O3)cc1 | inactive |
| C[C@@H]1CN([C@@H](C)CO)C(=O)c2cc(NC(=O)Nc3ccc(F)cc3)ccc2O[C@H]1CN(C)Cc1ccc(Oc2ccccc2)cc1 | inactive |
| C[C@@H]1CN([C@@H](C)CO)C(=O)c2cc(C#Cc3ccccc3F)cnc2O[C@H]1CN(C)C(=O)C1CCOCC1 | inactive |
| Nc1ccc(CCNc2ncnc3c2ncn3[C@@H]2O[C@H](CO)[C@@H](O)[C@H]2O)cc1 | inactive |
| COc1ccc(NC(=O)Nc2ccc3c(c2)C(=O)N([C@H](C)CO)C[C@H](C)[C@H](CN(C)Cc2ccc(Cl)c(Cl)c2)OCCCC[C@H](C)O3)cc1 | active |
| C[C@H]1CN([C@@H](C)CO)C(=O)c2cccc(NC(=O)c3cnccn3)c2O[C@@H]1CN(C)CC1CCCCC1 | inactive |
| C[C@H](CO)N1C[C@H](C)[C@H](CN(C)C(=O)c2ccncc2)OCCCC[C@H](C)Oc2ccc(NS(=O)(=O)c3cn(C)cn3)cc2C1=O | inactive |
| C[C@@H]1CN(C)C(=O)c2cccc(NC(=O)c3ccncc3)c2O[C@H]1CN(C)Cc1ccc(Oc2ccccc2)cc1 | inactive |
| C[C@H]1CN([C@@H](C)CO)C(=O)c2cccc(NC(=O)c3ccc(-c4nccs4)cc3)c2O[C@H]1CN(C)C(=O)Nc1ccc(C(F)(F)F)cc1 | inactive |
| C[C@H](CO)N1C[C@H](C)[C@H](CN(C)S(=O)(=O)c2ccccc2)Oc2ccc(NC(=O)CCN3CCOCC3)cc2CC1=O | inactive |
| CCS(=O)(=O)NCC[C@@H]1CC[C@@H](NC(=O)C2CCOCC2)[C@H](CO)O1 | inactive |
| C[C@@H]1CN([C@H](C)CO)C(=O)c2cc(NC(=O)Nc3ccc(C(F)(F)F)cc3)ccc2O[C@@H]1CN(C)Cc1ccc(C(F)(F)F)cc1 | active |
| C[C@@H]1CN([C@H](C)CO)C(=O)c2cc(C#C[C@@H](C)O)cnc2O[C@@H]1CN(C)C(=O)Nc1ccc(C(F)(F)F)cc1 | inactive |
| NC1CCCCC1N.O=C1[O][Pt][O]C1=O (stereo unspecified) | inactive |
| COc1ccc(CN(C)C[C@H]2OCCCC[C@@H](C)Oc3ccc(NC(=O)Nc4ccc(C(F)(F)F)cc4)cc3C(=O)N([C@@H](C)CO)C[C@H]2C)cc1 | active |
| O=C(C1=C[C@H](c2ccsc2)C[C@H](OCCCCO)O1)N1CCN(Cc2ccc3c(c2)OCO3)CC1 | inactive |
